Measurements published in PubChem BioAssay AID1347414 (National Center for Advancing Translational Sciences (NCATS), 2020).
Inconclusive results are not listed. Entries that show only a call come without a potency. The source made the active and inactive calls. The call rests on the fitted dose curve; in most records, active means well fitted inhibition curve with a large enough effect; inconclusive means small, poorly fitted or top-dose-only effect; inactive means no such curve, though single readings can be large or run the other way.

Experiment: qHTS to identify inhibitors of the type 1 interferon - major histocompatibility complex class I in skeletal muscle: Secondary screen by immunofluorescence; further: nearly all actives have a fitted effect of over 70% in size
Settings: C25cl48 myoblasts, IFN-b induced HLA-ABC immunofluorescence, 24 h, Viability; series mostly up to 49.8 µM
Text: Assay Submitter (PI): Travis B. Kinder Ph.D. & James Inglese Ph.D. Assay Development and Screening Technology Laboratory (ADST) National Center for Advancing Translational Sciences (NCATS), Rockville, MD National Institute of Health (NIH), Bethesda, Maryland Idiopathic inflammatory myopathies, collectively referred to as myositis, are a group of rare autoimmune diseases characterized by skeletal muscle inflammation, weakness, and usually accompanied by systemic pathologies of the skin, lungs, or vasculature. Current immunosuppressive therapies and glucocorticoids are often not curative and are accompanied by harsh side effects, especially in children with juvenile myositis. We initiated a drug repurposing and development program to identify more targeted, less toxic therapeutics to treat myositis. Although its cause is not known, muscle from a subset of patients have an abundance of the inflammatory type 1 interferon (IFN) and a down-stream product major histocompatibility complex class I (MHC class I), which are both thought to contribute to damage and weakness. We conducted quantitative high throughput screening (qHTS) on 6,576 compounds (4,679 unique) through a series of cell-based assays to identify those that inhibit the IFN-stimulated expression of MHC class I in muscle precursor cells (myoblasts). The compound identification and evaluation strategy utilized a primary screen with reporter-tagged MHC class I in genome-engineered myoblasts, ATP content counter screen for viability, HLA-ABC immunofluorescence secondary screen, and HLA-B RT-qPCR tertiary screen. To verify activity of compounds identified by qHTS in HLA-B HiBit reporter cells, compounds were assayed by high throughput HLA-ABC immunofluorescence. Briefly, 216 compounds identified from primary and counter screening as inhibitory with minimal cytotoxicity were dispensed into black/clear bottom […] using acoustic dispensing in an 11-point, 1:3 titration with a high final concentration of 50 uM. Normal immortalized human myoblasts C25cl48 were added to the plates with 4.0 ng/ml human IFN-beta for 24 hours, fixed, stained by immunofluorescence for HLA-ABC protein, nuclei, and cell body, and analyzed by laser scanning cytometry as described by Auld et al., 2006. References: Auld DS, Johnson RL, Zhang Y, Veith H, Jadhav A, Yasgar A, Simeonov A, Zheng W, Martinez ED, Westwick JK, Austin CP, Inglese J. 2006. Fluorescent protein-based cellular assays analyzed by laser-scanning microplate cytometry in 1536-well plate format. Methods Enzymol 414:566-89. doi:10.1016/S0076-6879(06)14029-X
PROTOCOL TABLE (as described by Inglese et al., 2007) SEQUENCE No. (e.g., 1, 2, 3, etc.); […] (e.g., Cells, Incubation, Reagent, etc.); VALUE; DESCRIPTION 0; Compounds; 25 nl; Follow-up compounds dispensed at 25 nl/well with Labcyte Echo 655 acoustic dispenser in triplicate Aurora ChemLib 1536K black/clear bottom, low base, TC 1536-well plates (00019324). Also dispensed 25 nl/well DMSO control, ruxolitinib IFN-b inhibitor control titration, and digitonin cytotoxic control 1a; Cells; 5 uL; Multidrop Combi (Thermo Scientific) to seed 125 cells/well into eight plates in 5 ul/well of iHSKM growth medium (GM) without dexamethasone into columns 1+2. Add metal lids with gas-exchange holes 1b; Cells; 5 uL; Multidrop Combi (Thermo Scientific) to seed 125 cells/well into eight plates in 5 ul/well of iHSKM GM without dexamethasone + 4 ng/ml IFN-b into columns 3 - 48. […]
Potency means the concentration at half of the fitted maximal effect.

| Structure (SMILES) | Potency |
| --- | --- |
| CN(C)c1cc2c(cc1Sc1nc3c(N)nccc3n1CCNCC(C)(C)C)OCO2 | inactive |
| C=C(C)[C@@H]1CCC(C)=C[C@H]1c1c(O)cc(CCCCC)cc1O | 25.7 µM (active) |
| C/C1=C/C[C@@H](/C(C)=C/c2csc(C)n2)OC(=O)C[C@H](O)C(C)(C)C(=O)[C@H](C)[C@@H](O)[C@@H](C)CCC1 | inactive |
| COC(=O)[C@]12CCC(C)(C)C[C@H]1[C@H]1C(=O)C=C3[C@@]4(C)C=C(C#N)C(=O)C(C)(C)[C@@H]4CC[C@@]3(C)[C@]1(C)CC2 | 3.64 µM (active) |
| CC1=C(O)C(=O)C=C2C1=CC=C1[C@@]2(C)CC[C@@]2(C)[C@@H]3C[C@](C)(C(=O)O)CC[C@]3(C)CC[C@]12C | 5.76 µM (active) |
| O=C1/C(=C\c2ccccc2)C[C@@]2(O)[C@H]3Cc4ccc(O)c5c4[C@@]2(CCN3CC2CC2)[C@H]1O5 | 10.2 µM (active) |
| Cc1sc2c(c1C)C(c1ccc(Cl)cc1)=N[C@@H](CC(N)=O)c1nnc(C)n1-2 | inactive |
| O=c1[nH]c2ccc(Cl)cc2c(N[C@@H]2CN3CCC2CC3)c1-c1nc2ccccc2[nH]1 | 4.58 µM (active) |
| CC(C)(C)c1cc(C=C(C#N)C#N)cc(C(C)(C)C)c1O | inactive |
| COc1cccc2c1C(=O)c1c(O)c3c(c(O)c1C2=O)C[C@@](O)(C(=O)CO)CC3OC1CC(N2CCOC(OC)C2)C(O)C(C)O1 (stereo not given in full) | inactive |
| CC(=O)OC[C@H]1O[C@@H]([S-])[C@H](OC(C)=O)[C@@H](OC(C)=O)[C@@H]1OC(C)=O.CC[PH+](CC)CC.[Au] | 1.62 µM (active) |
| C[C@@H]1O[C@@H](O[C@@H]2C=C3CC[C@@H]4[C@H](CC[C@]5(C)[C@@H](c6ccc(=O)oc6)CC[C@]45O)[C@@]3(C)CC2)[C@H](O)[C@H](O)[C@H]1O | inactive |
| Cc1[nH]ncc1-c1cc2nc([C@@H]3CC4CCN3CC4)[nH]c(=O)c2s1 | inactive |
| O=[N+]([O-])/C=C/c1ccc2c(c1)OCO2 | 11.5 µM (active) |
| CC1(C)CC[C@]2(NC(=O)C(C)(F)F)CC[C@]3(C)[C@H](C(=O)C=C4[C@@]5(C)C=C(C#N)C(=O)C(C)(C)[C@@H]5CC[C@]43C)[C@@H]2C1 | 4.08 µM (active) |
| Cc1sc2c(c1C)C(c1ccc(Cl)cc1)=N[C@@H](CC(=O)Nc1ccc(O)cc1)c1nnc(C)n1-2 | inactive |
| CC[C@@]1(O)C(=O)OCc2c1cc1n(c2=O)Cc2cc3ccccc3nc2-1 | inactive |
| CC(C)(O)/C=C\C(=O)[C@](C)(O)[C@H]1[C@H](O)C[C@]2(C)[C@@H]3CC=C4[C@@H](C=C(O)C(=O)C4(C)C)[C@]3(C)C(=O)C[C@@]12C | 16.2 µM (active) |
| CC(C)[C@]12O[C@H]1[C@@H]1O[C@@]13[C@@]1(C)CCC4=C(COC4=O)[C@@H]1C[C@@H]1O[C@@]13C2=O | inactive |
| COC(=O)[C@@]12OC[C@]34[C@H]([C@@H](O)[C@@H]1O)[C@@]1(C)CC(=O)C(O)=C(C)[C@@H]1C[C@H]3OC(=O)[C@H](OC(=O)/C=C(\C)C(C)C)[C@@H]24 | inactive |
| Cc1sc2c(c1C)C(c1ccc(Cl)cc1)=N[C@@H](CC(=O)OC(C)(C)C)c1nnc(C)n1-2 | inactive |
| C/C(=C\c1csc(C)n1)[C@@H]1C[C@@H]2O[C@]2(C)CCC[C@H](C)[C@H](O)[C@@H](C)C(=O)C(C)(C)[C@@H](O)CC(=O)O1 | inactive |
| C[C@@H]1O[C@@H](O[C@H]2C[C@@H](O)[C@]3(CO)[C@H]4[C@H](O)C[C@]5(C)[C@@H](C6=CC(=O)OC6)CC[C@]5(O)[C@@H]4CC[C@]3(O)C2)[C@H](O)[C@H](O)[C@H]1O | inactive |
| CCn1cnc2c(Nc3cccc(Cl)c3)nc(N[C@@H]3CCCC[C@@H]3N)nc21 | 25.7 µM (active) |
| CC(C)[C@]12O[C@H]1[C@@H]1O[C@]13[C@]1(O[C@H]1C[C@H]1C4=C(CC[C@@]13C)C(=O)OC4)[C@@H]2O | inactive |
